FBW7 act: human FBW7 E3 ligase activation, primary screen. 650,000 tested, 0.13% active. AlphaScreen FBW7–phospho-cyclin E peptide binding, activator screen. AID 1259310. normalized activity (activation), % at 26.1 µM. Q969H0; in the data active = normalized activity above about 1.9%;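 note: purified mutant Fbw7 with reduced substrate affinity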
Target sequence (Q969H0 whole entry, looked up): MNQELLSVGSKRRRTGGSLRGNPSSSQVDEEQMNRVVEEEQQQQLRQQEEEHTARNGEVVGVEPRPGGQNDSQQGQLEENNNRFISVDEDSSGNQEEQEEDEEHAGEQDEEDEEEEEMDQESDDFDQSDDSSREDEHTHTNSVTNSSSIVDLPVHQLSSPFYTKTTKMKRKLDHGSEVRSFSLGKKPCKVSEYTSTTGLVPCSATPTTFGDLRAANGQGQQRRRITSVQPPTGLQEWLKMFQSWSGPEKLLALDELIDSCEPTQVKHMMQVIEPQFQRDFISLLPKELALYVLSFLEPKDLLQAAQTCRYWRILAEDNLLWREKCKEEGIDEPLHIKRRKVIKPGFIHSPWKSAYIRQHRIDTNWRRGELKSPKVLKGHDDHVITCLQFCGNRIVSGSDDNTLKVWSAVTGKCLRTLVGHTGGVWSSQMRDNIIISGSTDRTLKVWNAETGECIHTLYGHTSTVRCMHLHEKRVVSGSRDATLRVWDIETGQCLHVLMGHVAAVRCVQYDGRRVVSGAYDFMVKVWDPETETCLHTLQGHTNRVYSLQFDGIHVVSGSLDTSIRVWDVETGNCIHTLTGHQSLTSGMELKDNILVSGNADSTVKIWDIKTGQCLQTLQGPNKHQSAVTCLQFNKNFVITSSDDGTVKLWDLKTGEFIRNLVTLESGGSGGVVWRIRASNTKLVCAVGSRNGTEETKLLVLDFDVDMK
TEAD-YAP inh: TEAD-YAP interaction inhibition; 640,000 tested, 1.4% active; HEK-TIYL cells, TEAD-Gal4/YAP UAS-luciferase luminescence; inhibition, % at 9.12 µM; in the data active = inhibition above about 32%;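 note: 0% = median of test compound wells and 100% = reference inhibitor wells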
GPR151 activ: activators of human GPR151; Q8TDV0; PathHunter beta-arrestin GPR151 cells, luminescence; AID 1508602; 650,000 tested, 1% active; activation, % at 11.2 µM; in the data active = activation above about 4.9%;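 note: 0% = median of compound wells and 100% = cells with positive control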
MITF inh: human MITF inhibition, primary screen; O75030; AlphaScreen MITF homodimerization, bead proximity signal; inhibition, % at 2.6 µM; 650,000 tested, 0.91% active; AID 1259374; in the data active = inhibition above about 50%;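 note: 0% = vehicle wells with protein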
GPR151 confirm: human GPR151 activation, confirmation screen; AID 1508609; activation, % at 11.2 µM; 6,700 tested, under 10 active; GPR151 PathHunter beta-arrestin cells, luminescence, 90 min; % of EA-reagent control over plate median; shares compounds with GPR151 activ;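 active = mean percent activation across replicates above the confirmation screen cutoff of 4.91%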
GPR119 ag: activates human GPR119 in a GPR151 counter-screen; shares compounds with GPR151 activ; GPR119 PathHunter beta-arrestin cells, luminescence, 90 min; 0 = compound-well median, 100 = enzyme-acceptor control; activation, % at 11.2 µM; 6,700 tested, 0.3% active;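 active = mean percent activation in the counterscreen above 29.09%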;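 note: counterscreen on off-target GPR119 to flag nonselective hits from the GPR151 activator screen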
Starred values were filed as active, the others as inactive; x = no result shown; ! = not confirmed by another sample. Hits are enriched below; roughly 3.5% of the tested compounds scored in any of these assays.

SMILES	FBW7 act	TEAD-YAP inh	GPR151 activ	MITF inh	GPR151 confirm	GPR119 ag
CCN1CCN(Cc2ccc([N+](=O)[O-])cc2)CC1	0	10	10*	-5	-1	12
COc1ccc(F)cc1C(=O)C1CCCN(CCO)C1 (stereo not drawn)	0	-4	8.3*	-5	0	-12
CCCC[N+]12CCC(CC1)C(C(=O)c1cccs1)C2 (stereo not drawn)	0	-8	5.8*	24	1	-3
CCCCCC(/C=C/C=O)OO (stereo not drawn)	x	x	-1	-6	x	x
CC[n+]1c(/C=C/C=C2\N(C)c3ccccc3C2(C)C)n(-c2ccccc2)c2cc(Cl)ccc21	0	90*	8.3*	-24	3	20
COc1cccc(N2CCN(Cc3ccccc3[N+](=O)[O-])CC2)c1	0	6	-1	41	x	x
O=c1c2ccccc2nc(/C=C/c2ccco2)n1-c1ccc(O)cc1	0	11	5.1*	13	2	10
Cc1nc(SCc2ccccc2)[nH]c(=O)c1CC(=O)N1CCN(Cc2ccccc2)CC1	0	-1	6.2*	6	0	-7
Cc1cc2oc(=O)c3c(c2c(O)c1CN1CCN(C)CC1)CCCC3	0	6	9.3*	-16	0	8
O=c1oc2ccccc2c(O)c1C(c1ccc2c(c1)OCO2)c1c(O)c2ccccc2oc1=O	0	-7	15*	-10	0	4
O=C(O)CCn1cc(C=C2C(=O)NC(=O)NC2=O)c(-c2ccc(Br)cc2)n1	0	15	5.4*	1	3	-3
COc1cc(CN2CCN(CCC(C)C)C(CCO)C2)ccc1F (stereo not drawn)	0	-6	0	1	x	x
Cc1[nH]c2ccc(Cl)cc2c1CCN	0	8	0	2	x	x
Cc1nn(Cc2ccccc2)c(Cl)c1C(=O)NC1CCCCCC1	x	x	7.4*	x	-1	-10
COc1ccc(C2C([N+](=O)[O-])=C(N)Oc3c2c(=O)oc2ccccc32)cc1OC (stereo not drawn)	0	-7	1	19	x	x
O=C(C1CN(CCc2c[nH]c3ccccc23)CCN1)N1CCOCC1 (stereo not drawn)	0	-2	5.1*	7	-1	-15
CC1=C(C(=O)OC(C)C)C2(C(=O)Nc3ccc(Br)cc32)C(C#N)=C(N)O1 (stereo not drawn)	0	5	14*	19	0	-6
O=C(Cn1cncn1)c1ccc(Cl)cc1Cl	0	-6	1	-11	x	x
O=[N+]([O-])c1ccccc1CN1CCN(Cc2ccccc2)CC1	0	-10	2	17	x	x
COc1cc(NCc2ccc(Cl)nc2)ncn1	0	5	0	7	x	x
CN1CCN(c2ccc([N+](=O)[O-])c(NCCO)c2)CC1	0	0	11*	-4	0	1
CC(=O)OCC(=O)[C@H]1CC[C@H]2[C@@H]3CC[C@H]4C[C@H](O)CC[C@]4(C)[C@H]3C(=O)C[C@]12C	0	x	6.2*	-5	0	7
COc1cc(OC)c(OC)cc1CNCCc1ccc(Cl)cc1	0	7	1	32	x	x
CCOC(=O)C1C2NC(=S)N(c3ccc(C)cc3)C1(C)Oc1ccc(OC)cc12 (stereo not drawn)	-1	2	0	43	x	x
CCC(COC(=O)NC)NC(=O)Oc1ccccc1 (stereo not drawn)	0	-1	5.8*	-1	0	1
SMILES	FBW7 act	TEAD-YAP inh	GPR151 activ	MITF inh	GPR151 confirm	GPR119 ag
CC(C)CCCn1c(O)c(/C=C2\C=CC=N2)c(=O)[nH]c1=O	0	28	1	1	x	x
CCCCC/C=C\C/C=C\C/C=C\C/C=C\CCCC(=O)NCCS(=O)(=O)O	x	x	2	-8	x	x
N#CC1=C(N)Oc2c(c(=O)oc3ccccc23)C1c1ccccc1[N+](=O)[O-] (stereo not drawn)	0	6	2	7	x	x
Cc1ccc2c(c1)CNc1ccccc1O2	0	-5	5.2*	6	0	-9
COc1cc(C=C2C(=O)NC(=S)NC2=O)ccc1OC(=O)c1ccc(C)cc1	0	1	6.6*	13	-1	2
CC(Cc1cccc(C(F)(F)F)c1)NCCCc1ccccc1 (stereo not drawn)	0	x	9.1*	-9	0	-5
